Laboratory results published in PubChem BioAssay (NCATS).
Records with an inconclusive call do not appear. Calls of active or inactive are those of the source. Calls come from the whole dose curve; as a rule, active = well fitted inhibition curve with a large enough effect; inconclusive = small, poorly fitted or top-dose-only effect; inactive = flat fitted curve, though single readings scatter.

Key:
Assay in all cases: qHTS profiling for inhibitors of Plasmodium falciparum proliferation (AID 504749); note: nearly all actives have a fitted effect of over 60% in size
Settings in all cases: P. falciparum in erythrocytes, SYBR Green DNA, 72 h; series mostly up to 28.7 µM
C2A = system: C2A
Procedure, shortened: (§1)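 Parasite proliferation within erythrocytes, 72 h exposure. Endpoint: SYBR Green I fluorescence after overnight lysis at room temperature. Controls: 0.29 uM artemisinin, DMSO.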

CP185 = system: CP185
Procedure, shortened: as §1

CP191 = system: CP191
Procedure, shortened: as §1

CP192 = system: CP192
Procedure, shortened: as §1

CP194 = system: CP194
Procedure, shortened: as §1

CP201 = system: CP201
Procedure, shortened: as §1

CP211 = system: CP211
Procedure, shortened: as §1

CP215 = system: CP215
Procedure, shortened: as §1

CP217 = system: CP217
Procedure, shortened: as §1

CP237 = system: CP237
Procedure, shortened: as §1

CP238 = system: CP238
Procedure, shortened: as §1

CP247 = system: CP247
Procedure, shortened: as §1

CP250 = system: CP250
Procedure, shortened: as §1

CP252 = system: CP252
Procedure, shortened: as §1

CP256 = system: CP256
Procedure, shortened: as §1

CP260 = system: CP260
Procedure, shortened: as §1

CP262 = system: CP262
Procedure, shortened: as §1

CP265 = system: CP265
Procedure, shortened: as §1

CP266 = system: CP266
Procedure, shortened: as §1

CP268 = system: CP268
Procedure, shortened: as §1

Measured: Potency

CC(=O)OC1CC2CCC1(C)C2(C)C (stereo not given)
inactive: C2A | CP185 | CP191 | CP192 | CP194 | CP201 | CP211 | CP215 | CP217 | CP237 | CP238 | CP247 | CP250 | CP252 | CP256 | CP260 | CP262 | CP265 | CP266 | CP268
